# Measured values taken from PubChem BioAssay (Tox21).
# Inconclusive results are not listed. A call without a number means that no potency is given here. The source made the active and inactive calls. Unless noted, the call rests on the fitted dose curve; in most records, active means well fitted cell-killing curve with a large enough effect in the repeat runs; inconclusive means weak or mixed curves, or effect the other way; inactive means no such curve, though single readings can be large or run the other way.
# Biological target: Progesterone receptor (Homo sapiens) (UniProt P06401)
# Sequence (P06401 whole entry, looked up): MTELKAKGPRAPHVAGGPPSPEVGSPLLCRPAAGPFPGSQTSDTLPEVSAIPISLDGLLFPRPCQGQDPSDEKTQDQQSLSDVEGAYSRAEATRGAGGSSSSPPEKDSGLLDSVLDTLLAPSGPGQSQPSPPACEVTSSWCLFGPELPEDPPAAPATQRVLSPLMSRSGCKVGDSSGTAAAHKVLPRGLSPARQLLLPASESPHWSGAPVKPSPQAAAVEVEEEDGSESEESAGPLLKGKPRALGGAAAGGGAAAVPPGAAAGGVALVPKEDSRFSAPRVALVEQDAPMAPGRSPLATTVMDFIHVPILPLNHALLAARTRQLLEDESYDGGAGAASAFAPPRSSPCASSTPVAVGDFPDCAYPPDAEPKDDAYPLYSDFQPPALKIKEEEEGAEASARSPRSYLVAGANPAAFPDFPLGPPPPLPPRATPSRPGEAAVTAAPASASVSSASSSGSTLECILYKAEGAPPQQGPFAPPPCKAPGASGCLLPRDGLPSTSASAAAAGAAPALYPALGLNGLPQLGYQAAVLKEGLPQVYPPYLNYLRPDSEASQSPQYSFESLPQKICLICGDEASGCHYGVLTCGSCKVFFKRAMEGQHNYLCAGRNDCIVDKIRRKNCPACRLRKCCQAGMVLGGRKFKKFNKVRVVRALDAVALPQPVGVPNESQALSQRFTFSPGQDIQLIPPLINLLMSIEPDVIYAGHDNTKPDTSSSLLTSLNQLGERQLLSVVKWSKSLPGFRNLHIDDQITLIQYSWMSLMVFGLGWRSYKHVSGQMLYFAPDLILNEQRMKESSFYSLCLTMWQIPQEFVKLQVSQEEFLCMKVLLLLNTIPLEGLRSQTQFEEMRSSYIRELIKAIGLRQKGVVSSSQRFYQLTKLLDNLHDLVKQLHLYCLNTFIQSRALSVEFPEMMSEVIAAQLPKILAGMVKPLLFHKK
# Test: qHTS assay to identify small molecule antagonists of the progesterone receptor (PR) signaling pathway (AID 1346795; active means well fitted inhibition curve with a large enough effect in the signal ratio in the repeat runs, not every such curve was filed as active; the % refers to the signal ratio; further: potency means the concentration at half of the fitted maximal effect)
# Conditions: PR-UAS-bla HEK293T, beta-lactamase FRET ratio, 16 h; series mostly up to 92.4 µM
# In short: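 After 6 hr plating at 37C in 2% stripped-serum medium, PR-UAS-bla HEK293T cells got compounds, then 1 nM R5020. Sixteen hours later, LiveBLAzer substrate was applied for 2 hr at room temperature and fluorescence was recorded.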
row,SMILES,Potency
1,CC(=O)CCC=C(C)C,inactive
2,N[C@H](Cc1c[nH]c2ccccc12)C(=O)O,inactive
3,COc1ccc(C)cc1N,inactive
4,CCCCCCCO,inactive
5,OCc1ccccc1,inactive
6,O=C1c2ccccc2CCc2ccccc21,27.9 µM (active)
7,CCCCCCCCCCCCCCCC(=O)OC(C)C,inactive
8,CC(=O)c1ccc(O)cc1,inactive
9,O=C(O)CCCCCCCCC(=O)O,inactive
10,O=C(O)Cn1c(=O)n(Cc2ccc(Br)cc2F)c(=O)c2ccc(Cl)cc21,inactive
11,CCCOC(=O)c1ccccc1,inactive
12,COc1ccc(CCC(C)=O)cc1,inactive
13,CCCCC(C=O)CC (stereo unspecified),inactive
14,CC(C)(C)c1cc(Cc2cc(C(C)(C)C)c(O)c(C(C)(C)C)c2)cc(C(C)(C)C)c1O,inactive
15,O=C1C(c2[nH]c3ccccc3c2O)=Nc2ccccc21,inactive
16,CSc1ccc(Cl)cc1,inactive
17,CCO[Si](CCCN)(OCC)OCC,inactive
18,CC(C)(Oc1ccc(CCNC(=O)c2ccc(Cl)cc2)cc1)C(=O)O,inactive
19,NCCNCCN,inactive

row,SMILES,Potency
1,CCCCCCCC=O,inactive
2,CCNC(=S)NCC,inactive
3,O=C(O)/C=C/C(=O)O,inactive
4,c1ccc(Oc2ccccc2)cc1,inactive
5,Nc1nc(N)nc(-c2ccccc2)n1,inactive
6,CN(C)c1ccc(O)c2c1C[C@H]1C[C@H]3[C@H](N(C)C)C(=O)C(C(N)=O)=C(O)[C@@]3(O)C(=O)C1=C2O,inactive
7,O=C1CCCC1,inactive
8,CC(C)CC(=O)CC(C)CC(C)C (stereo unspecified),inactive
9,N#Cc1ccccc1,inactive
10,Cc1ccc2ncccc2c1,inactive
11,CCCCCCCCCCCCCCCCO,inactive
12,CC(=O)OC1CC(C)OC(C)O1 (stereo unspecified),inactive
13,CC(C)CCCCCCCOC(=O)CCCCC(=O)OCCCCCCCC(C)C,inactive
14,OC1C(O)C(O)C(O)C(O)C1O (stereo unspecified),inactive
15,C=C(C)CNCC,inactive
16,CC1(C)CC(N)CC(C)(CN)C1 (stereo unspecified),inactive
17,CC(=O)OCc1ccccc1,inactive
18,NCCCCCCN,inactive
19,CCO[Si](CCC#N)(OCC)OCC,inactive

# System: not listed separately
# Test: qHTS assay to identify small molecule antagonists of the progesterone receptor (PR) signaling pathway - cell viability counter screen (AID 1346798); further: nearly all actives have a fitted effect of over 50% in size
# Conditions: PR-UAS-bla HEK293T viability, CellTiter-Glo luminescence, 16 h; series mostly up to 92.4 µM
# In short: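 Viability was determined by ATP-based luminescence (CellTiter-Glo) in PR-UAS-bla HEK293T cells cultured in 2% charcoal-stripped serum and incubated 16 hr with compounds under R5020 stimulation.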
row,SMILES,outcome
1,CC(=O)CCC=C(C)C,inactive
2,N[C@H](Cc1c[nH]c2ccccc12)C(=O)O,inactive
3,COc1ccc(C)cc1N,inactive
4,CCCCCCCO,inactive
5,OCc1ccccc1,inactive
6,O=C1c2ccccc2CCc2ccccc21,inactive
7,CCCCCCCCCCCCCCCC(=O)OC(C)C,inactive
8,CC(=O)c1ccc(O)cc1,inactive
9,O=C(O)CCCCCCCCC(=O)O,inactive
10,O=C(O)Cn1c(=O)n(Cc2ccc(Br)cc2F)c(=O)c2ccc(Cl)cc21,inactive
11,CCCOC(=O)c1ccccc1,inactive
12,COc1ccc(CCC(C)=O)cc1,inactive
13,CCCCC(C=O)CC (stereo unspecified),inactive
14,CC(C)(C)c1cc(Cc2cc(C(C)(C)C)c(O)c(C(C)(C)C)c2)cc(C(C)(C)C)c1O,inactive
15,O=C1C(c2[nH]c3ccccc3c2O)=Nc2ccccc21,inactive
16,CSc1ccc(Cl)cc1,inactive
17,CCO[Si](CCCN)(OCC)OCC,inactive
18,CC(C)(Oc1ccc(CCNC(=O)c2ccc(Cl)cc2)cc1)C(=O)O,inactive
19,NCCNCCN,inactive

row,SMILES,outcome
1,CCCCCCCC=O,inactive
2,CCNC(=S)NCC,inactive
3,O=C(O)/C=C/C(=O)O,inactive
4,c1ccc(Oc2ccccc2)cc1,inactive
5,Nc1nc(N)nc(-c2ccccc2)n1,inactive
6,CN(C)c1ccc(O)c2c1C[C@H]1C[C@H]3[C@H](N(C)C)C(=O)C(C(N)=O)=C(O)[C@@]3(O)C(=O)C1=C2O,inactive
7,O=C1CCCC1,inactive
8,CC(C)CC(=O)CC(C)CC(C)C (stereo unspecified),inactive
9,N#Cc1ccccc1,inactive
10,Cc1ccc2ncccc2c1,inactive
11,CCCCCCCCCCCCCCCCO,inactive
12,CC(=O)OC1CC(C)OC(C)O1 (stereo unspecified),inactive
13,CC(C)CCCCCCCOC(=O)CCCCC(=O)OCCCCCCCC(C)C,inactive
14,OC1C(O)C(O)C(O)C(O)C1O (stereo unspecified),inactive
15,C=C(C)CNCC,inactive
16,CC1(C)CC(N)CC(C)(CN)C1 (stereo unspecified),inactive
17,CC(=O)OCc1ccccc1,inactive
18,NCCCCCCN,inactive
19,CCO[Si](CCC#N)(OCC)OCC,inactive
